# Several values for one entry are separate records, joined by “and”; a condition that tells them apart may be missing. Equal values may be shown once. Records with an inconclusive call do not appear. A call without a number means that no potency is given here. Some compounds were tested as several samples or in several runs, with calls that do not always agree. Activity calls are given as the source filed them. Calls follow the shape of the dose curve; as a rule, active = well fitted curve in the direction sought with a large enough effect in the repeat runs; inconclusive = weak or mixed curves; inactive = no such curve, though single readings can be large; an effect the other way counts as inactive or inconclusive.
# Legend:
# [1] = A CellTox Green Cytotoxicity Assay to monitor cytotoxicity in HEK293 cells - 32 hour (AID 1224881); also: potency is read from the fitted curve at half-maximal effect; nearly all actives have a fitted effect of over 40% in size
# Outline: (§1)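 Homogeneous no-lysis format: HEK293 cell suspension mixed with CellTox Green reagent, seeded, incubated 5 h at 37 C/5% CO2, then dosed by pintool with compound in DMSO.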
# [2] = A CellTox Green Cytotoxicity Assay to monitor cytotoxicity in HepG2 cells - 32 hour (AID 1224883); also: nearly all actives have a fitted effect of over 50% in size; also: potency is read from the fitted curve at half-maximal effect
# Outline: (§2)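 Fluorescent DNA-binding dye, 600 HepG2 cells/well, 5 h preincubation then compound in DMSO; same plates read at 0–40 h, 37 C.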
# [3] = A CellTox Green Cytotoxicity Assay to monitor cytotoxicity in HEK293 cells - 8 hour (AID 1224884); also: nearly all actives have a fitted effect of over 35% in size; also: potency is read from the fitted curve at half-maximal effect
# Outline: as §1
# [4] = qHTS RealTime-Glo MT Cell Viability Assay in HepG2 cells - 16 hour (AID 1224885); also: nearly all actives have a fitted effect of over 50% in size
# Outline: (§3)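 Cell number in HepG2 cultures estimated from NanoLuc luminescence generated by metabolic reduction of a prosubstrate by living cells. The homogeneous, nonlytic format allowed repeated reads at 0, 8, 16, 24, 32 and 40 h of compound exposure.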
# [5] = qHTS RealTime-Glo MT Cell Viability Assay in HEK293 cells - 24 hour (AID 1224886); also: potency is read from the fitted curve at half-maximal effect; nearly all actives have a fitted effect of over 50% in size
# Outline: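 Homogeneous bioluminescent viability format in HEK293 cells (600 cells/well). Following 5 h at 37 C/5% CO2, 23 nL compound was pintooled; the signal was measured repeatedly during 40 h incubation.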
# [6] = qHTS RealTime-Glo MT Cell Viability Assay in HEK293 cells - 8 hour (AID 1224887); also: nearly all actives have a fitted effect of over 50% in size; also: potency is read from the fitted curve at half-maximal effect
# Outline: (§4)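 Measured as luminescence from the same continuously cultured HEK293 wells at successive time points (0, 8, 16, 24, 32, 40 h) after compound addition. Reagent present from seeding; dosing at 5 h; incubation 37 C.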
# [7] = qHTS RealTime-Glo MT Cell Viability Assay in HEK293 cells - 0 hour (AID 1224880); also: top concentration of the series differs between compounds; nearly all actives have a fitted effect of over 45% in size
# Outline: as §4
# [8] = A CellTox Green Cytotoxicity Assay to monitor cytotoxicity in HepG2 cells - 0 hour (AID 1224882); also: nearly all actives have a fitted effect of over 35% in size
# Outline: as §2
# [9] = qHTS RealTime-Glo MT Cell Viability Assay in HepG2 cells - 0 hour (AID 1224889); also: nearly all actives have a fitted effect of over 50% in size
# Outline: as §3
# [10] = A CellTox Green Cytotoxicity Assay to monitor cytotoxicity in HEK293 cells - 16 hour (AID 1224888); also: nearly all actives have a fitted effect of over 35% in size
# Outline: as §1
SMILES,Potency [1],Potency [2],Potency [3],Potency [4],Potency [5],Potency [6],Potency [7],Potency [8],Potency [9],Potency [10]
CCC(=O)O[C@H]1CC[C@H]2[C@@H]3CCC4=CC(=O)CC[C@]4(C)[C@H]3CC[C@]12C,19.5 µM (active) and 19 µM (active),43.6 µM (active),34.7 µM (active) and inactive,inactive,21.9 µM (active) and 23.9 µM (active),38.9 µM (active),–,–,–,–
O=[N+]([O-])c1cccc2ccccc12,–,inactive,inactive,inactive,–,inactive,inactive,inactive,–,–
CCOc1cc(C=O)ccc1O,–,inactive,inactive,inactive,–,inactive,inactive,inactive,inactive,–
Oc1ccc(-c2ccccc2)cc1,–,inactive and 49 µM (active),inactive,inactive,21.9 µM (active),–,inactive,–,inactive,–
O=[N+]([O-])c1ccc(O)c([N+](=O)[O-])c1,–,inactive,inactive,inactive,–,inactive,inactive,inactive,inactive,inactive
Oc1c(Cl)c(Cl)c(Cl)c(Cl)c1Cl,–,inactive,inactive,inactive,–,inactive,inactive,inactive,–,inactive

# From PubChem BioAssay (Tox21)
